Test results: PubChem BioAssay (Tox21)
Results filed as inconclusive are left out. Calls of active or inactive are those of the source. Unless noted, calls follow the shape of the dose curve; as a rule, active = well fitted curve in the direction sought with a large enough effect in the repeat runs; inconclusive = weak or mixed curves; inactive = no such curve, though single readings can be large; an effect the other way counts as inactive or inconclusive.

Tests used:
[1] = qHTS assay to identify small molecule antagonists of the vitamin D receptor (VDR) signaling pathway - cell viability counter screen (AID 743225); also: % is scaled to controls: 0 for no effect and ±100 for the full control effect; nearly all actives have a fitted effect of over 50% in size
Summary of the method: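 Compounds were pinned onto VDR-bla HEK 293T cells together with 1-alpha,25-dihydroxyvitamin D3 at 3 nM final. After 16 h at 37C and 5% CO2 plus the reporter readout, cell viability was measured by CellTiter-Glo luminescence (30 min, room temperature).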

[2] = qHTS assay to identify small molecule agonists of the NFkB signaling pathway (AID 1159509; active = well fitted curve in the direction sought with a large enough effect in the signal ratio in the repeat runs, not every such curve was filed as active; the % refers to the signal ratio; also: series mostly up to about 61 µM; % is scaled to controls: 0 for no effect and ±100 for the full control effect)
Summary of the method: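 Beta-lactamase reporter assay run in quantitative high-throughput format on an NF-kB-responsive ME-180 line, with 5 hr compound treatment and a FRET-based blue/green fluorescence readout.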

[3] = qHTS assay to identify small molecule agonists of the NFkB signaling pathway - cell viability counter screen (AID 1159515; calls by dose curve; also: series mostly up to about 61 µM; % is scaled to controls: 0 for no effect and ±100 for the full control effect; nearly all actives have a fitted effect of over 55% in size)
Summary of the method: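 Cells are seeded (2,000 NFkB-bla ME-180 per well), rested overnight, and dosed with DMSO-dissolved compounds for 5 hr at 37 C. Viability is then read by CellTiter-Glo luminescence after 30 min at room temperature.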

[4] = qHTS assay to identify small molecule agonists of the endoplasmic reticulum stress response signaling pathway (AID 1159516; active = well fitted activation curve with a large enough effect in the signal ratio in the repeat runs, not every such curve was filed as active; the % refers to the signal ratio; also: % is scaled to controls: 0 for no effect and ±100 for the full control effect)
Summary of the method: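 Cells are seeded at 1,500 per well and incubated overnight. Compounds in DMSO are added for 5 hr at 37 C, then beta-lactamase FRET substrate for 2 hr at room temperature, and fluorescence at 460 and 530 nm is measured.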

[5] = qHTS assay to identify small molecule agonists of the endoplasmic reticulum stress response signaling pathway - cell viability counter screen (AID 1159517; calls by dose curve;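 also: HeLa cells carrying an ER stress response element beta-lactamase reporter; series mostly up to about 61 µM; % is scaled to controls: 0 for no effect and ±100 for the full control effect; nearly all actives have a fitted effect of over 50% in size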)
Summary of the method: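 Cytotoxicity of test compounds toward ESRE-bla HeLa cells was assessed after 5 hr exposure. The luminescent CellTiter-Glo signal was measured 30 min after reagent addition.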

[6] = qHTS assay to identify small molecule antagonists of the retinoid-related orphan receptor gamma (ROR-gamma) signaling pathway - cell viability counter screen (AID 1159520); also: % is scaled to controls: 0 for no effect and ±100 for the full control effect; nearly all actives have a fitted effect of over 50% in size
Summary of the method: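 Tet-on ROR gamma CHO cells (1,000/well) were plated 4 hr, given compounds in DMSO for 2 hr at 37 C, then induced with 1 uM final doxycycline for 16 hr. Viability was read as ATP by CellTiter-Glo luminescence after 30 min.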

[7] = target: Nuclear receptor ROR-gamma (Homo sapiens) (UniProt P51449); assay: qHTS assay to identify small molecule antagonists of the retinoid-related orphan receptor gamma (ROR-gamma) signaling pathway (AID 1159521;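 also: CHO cells with doxycycline inducible ROR-gamma driving an RORE luciferase reporter; top concentration of the series differs between compounds; % is scaled to controls: 0 for no effect and ±100 for the full control effect; nearly all actives have a fitted effect of over 50% in size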)
Summary of the method: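 Test compounds were applied to Tet-on RORγ CHO cells 2 h ahead of doxycycline hyclate (1 uM final). Luciferase reporter activity was quantified by luminescence after 16 h at 37 C and 5% CO2.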

[8] = qHTS assay to identify small molecule agonists of the AP-1 signaling pathway - cell viability counter screen (AID 1159525; calls by dose curve; also: nearly all actives have a fitted effect of over 55% in size)
Summary of the method: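 Each titration point was normalised to DMSO and tetra n-octyl ammonium bromide controls. The read was Cell Titer Glo luminescence after 30 min at RT, following 5 h compound exposure of ME-180 AP-1-bla cells at 37 °C.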

[9] = qHTS assay to identify small molecule agonists of the AP-1 signaling pathway (AID 1159526; calls by dose curve; also: % is scaled to controls: 0 for no effect and ±100 for the full control effect)
[10] = qHTS assay to identify small molecule agonists of the RXR signaling pathway - cell viability counter screen (AID 1159529)
Summary of the method: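 Compounds dissolved in DMSO were pinned onto HEK 293T cells carrying a beta-lactamase reporter under RXR-alpha control and incubated 16 hr. Cytotoxicity was then quantified by CellTiter-Glo luminescence.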

[11] = qHTS assay to identify small molecule antagonists of the retinoid acid receptor (RAR) signaling pathway - cell viability counter screen (AID 1159551); also: % is scaled to controls: 0 for no effect and ±100 for the full control effect; nearly all actives have a fitted effect of over 35% in size
Summary of the method: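 Cells (C3RL4) are plated, incubated overnight, dosed with compound in DMSO, then given retinol at 1 uM final. After 6 h at 37 C, CellTiter-Glo is added and luminescence read following 30 min at room temperature.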

[12] = qHTS assay to identify small molecule antagonists of the retinoic acid receptor (RAR) signaling pathway (AID 1159552)
Summary of the method: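 Test chemicals and DMSO controls were pin-transferred onto C3RL4 cells a day after seeding; retinol (1 uM final) followed at once. Luminescent reporter output was quantified after 6 hr of co-incubation and 30 min with detection reagent.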

[13] = qHTS assay to identify small molecule agonists of the retinoic acid receptor (RAR) signaling pathway (AID 1159553); also: % is scaled to controls: 0 for no effect and ±100 for the full control effect
Summary of the method: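 Seed C3RL4 reporter cells at 1,000 per well and incubate overnight at 37 C. Add compounds in DMSO, incubate 6 hr. Add luciferase reagent, wait 30 min at room temperature, read luminescence.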

[14] = qHTS assay to identify small molecule antagonists of the estrogen related receptor (ERR) signaling pathway - cell viability counter screen (AID 1224818)
Summary of the method: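 ERR cells, 2,000/well; 6 h settle at 37 C/5% CO2; compound pin transfer (DMSO); 17.5 h at 37 C; CellTiter-Fluor, 30 min, fluorescence read.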

[15] = qHTS assay to identify small molecule antagonists of the estrogen related receptor (ERR) signaling pathway (AID 1224819)
Summary of the method: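 qHTS in ERR cells, 2,000/well, 1536 format. Cpd (DMSO) added after 6 h settle, 18 h 37 C. One-Glo luminescence, 30 min RT.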

[16] = qHTS assay to identify small molecule agonists of the estrogen related receptor (ERR) signaling pathway (AID 1224820); also: % is scaled to controls: 0 for no effect and ±100 for the full control effect
Summary of the method: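 Following a 6 h settling period, 2,000 ERR cells per well receive DMSO-dissolved compounds by pin tool and incubate 18 h at 37 C; agonist activity is scored from One-Glo luminescence read 30 min post-addition.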

[17] = test system: estrogen-related receptor alpha (ERRalpha) with PGC-1alpha coactivator, human; assay: qHTS assay to identify small molecule antagonists of the estrogen related receptor signaling pathway with the pleiotropic PPARgamma coactivator (PGC) (AID 1224821; calls by dose curve)
Summary of the method: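 Screening used NTP's PGC/ERR cells, dosed via pin tool with compound in DMSO alongside positive and negative controls. After 18 h at 37 C, One-Glo reagent sat 30 min at room temperature before luminescence detection.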

[18] = qHTS assay to identify small molecule antagonists of the estrogen related receptor signaling pathway with the pleiotropic PPARgamma coactivator (PGC) cell viability counter screen (AID 1224822)
Summary of the method: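 Multiplexed viability counter screen run in PGC/ERR cells treated with compounds for 17.5 h at 37 C; live-cell protease signal measured by CellTiter-Fluor fluorescence.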

[19] = qHTS assay to identify small molecule agonists of the estrogen related receptor signaling pathway with the pleiotropic PPARgamma coactivator (PGC) (AID 1224823); also: % is scaled to controls: 0 for no effect and ±100 for the full control effect
Summary of the method: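 In this quantitative high-throughput screen, an 18 h, 37 C treatment of PGC/ERR cells with compounds in DMSO preceded a One-Glo luminescence read taken after 30 min at room temperature.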

[20] = target: Retinoic acid receptor RXR-alpha (Homo sapiens) (UniProt P19793); assay: qHTS assay to identify small molecule agonists of the RXR signaling pathway (AID 1159527; calls by dose curve; also: % is scaled to controls: 0 for no effect and ±100 for the full control effect; nearly all actives have a fitted effect of over 35% in size)
Sequence of Retinoic acid receptor RXR-alpha (Homo sapiens) (P19793 whole entry, looked up): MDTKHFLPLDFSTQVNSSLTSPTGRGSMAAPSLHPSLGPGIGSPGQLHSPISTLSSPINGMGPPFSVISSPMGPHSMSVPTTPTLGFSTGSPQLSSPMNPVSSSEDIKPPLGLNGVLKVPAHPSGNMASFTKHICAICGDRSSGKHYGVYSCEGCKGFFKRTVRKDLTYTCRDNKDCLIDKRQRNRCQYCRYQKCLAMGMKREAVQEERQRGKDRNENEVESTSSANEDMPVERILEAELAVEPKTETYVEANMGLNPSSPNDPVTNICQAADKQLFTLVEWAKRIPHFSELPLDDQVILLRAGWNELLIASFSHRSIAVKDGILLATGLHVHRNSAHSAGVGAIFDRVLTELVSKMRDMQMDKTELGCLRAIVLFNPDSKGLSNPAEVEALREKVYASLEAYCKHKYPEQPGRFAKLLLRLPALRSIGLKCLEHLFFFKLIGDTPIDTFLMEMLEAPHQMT
Summary of the method: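 Using 9-cis retinoic acid as the reference agonist, chemicals were tested in HEK 293T cells […] for 16 hr; substrate loading lasted 2 hr at room temperature.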

Cc1ccc(Cl)c(O)c1
inactive: Potency [1] | outcome [2] | outcome [3] | outcome [4] | Potency [5] | Potency [6] | Potency [7] | Potency [8] | outcome [9] | Potency [10] | Potency [11] | Potency [12] | Potency [13]

CCCN1CCC[C@@H]2Cc3nc(N)ncc3C[C@H]21
inactive: Potency [1] | outcome [2] | outcome [3] | outcome [4] | Potency [5] | Potency [6] | Potency [7] | Potency [8] | outcome [9] | Potency [10] | Potency [11] | Potency [12] | outcome [14] | outcome [15] | outcome [16] | outcome [17] | outcome [18] | outcome [19]

COc1cccc([C@@]2(O)CCCC[C@@H]2CN(C)C)c1
inactive: Potency [1] | outcome [2] | outcome [3] | outcome [4] | Potency [5] | Potency [6] | Potency [7] | Potency [8] | outcome [9] | Potency [20] | Potency [11] | Potency [12] | Potency [13]

CC#Cc1cc(C)nc(Nc2ccccc2)n1
inactive: Potency [1] | outcome [2] | outcome [3] | outcome [4] | Potency [5] | Potency [6] | Potency [7] | Potency [8] | outcome [9] | Potency [10] | Potency [11] | Potency [12]

CC1=C2[C@H]3OC(=O)[C@@H](C)[C@@H]3CC[C@@]2(C)C=CC1=O
inactive: Potency [1] | outcome [2] | outcome [3] | outcome [4] | Potency [5] | Potency [6] | Potency [7] | Potency [8] | outcome [9] | Potency [20] | Potency [12] | Potency [13]

Cc1ccc2c(c1)C1CN(C)CCC1N2 (stereo not drawn)
inactive: Potency [1] | outcome [2] | outcome [3] | outcome [4] | Potency [5] | activity, negative = cytotoxicity [6] 3.75% [at 19 µM] | activity change, negative = inhibition [7] 3.88% [at 19 µM] | viability change, negative = cytotoxic [8] 5.2% [at 15.8 µM] | activation [9] 8.05% [at 15.8 µM] | activation [20] -0.325% [at 15.8 µM] | activity change, negative = cytotoxicity [11] 2.36% [at 19 µM] | activity, negative = inhibition [12] -12.3% [at 19 µM] | Potency [13]

CN(C)CCc1c[nH]c2cccc(OP(=O)(O)O)c12
inactive: Potency [1] | outcome [2] | outcome [3] | outcome [4] | Potency [5] | Potency [6] | Potency [7] | Potency [8] | outcome [9] | Potency [20] | Potency [11] | Potency [12] | Potency [13]

N#CN=C1SCCN1Cc1ccc(Cl)nc1
inactive: Potency [1] | outcome [2] | outcome [3] | outcome [4] | Potency [5] | Potency [6] | Potency [7] | Potency [8] | outcome [9] | Potency [10] | Potency [11] | Potency [12] | Potency [13]

CCC1(c2ccccc2)CCC(=O)NC1=O (stereo not drawn)
inactive: Potency [1] | outcome [2] | outcome [3] | outcome [4] | Potency [5] | Potency [6] | Potency [7] | Potency [8] | outcome [9] | Potency [20] | Potency [10] | Potency [12] | Potency [13]

CCCCS(=O)(=O)Cl
inactive: Potency [1] | outcome [2] | outcome [3] | outcome [4] | Potency [5] | Potency [6] | Potency [7] | Potency [8] | outcome [9] | Potency [10] | Potency [11] | Potency [12] | Potency [13]
